Holding throughout (assay): NCI-60 one-dose screen, 48 h (100 = growth as untreated, 0 = no growth, -100 = all killed)
Common to all, as to conditions: 10 µM unless noted

For assay [1], the system named is T-47D breast.
The test system of assay [2] is SW-620 colon.
In assay [3] the test system is MCF7 breast.
The subject of assay [4] is HCT-116 colon.
In assay [5] the test system is KM12 colon.
The subject of assay [6] is BT-549 breast.
The test system of assay [7] is MDA-MB-435 melanoma.
Assay [8] deals with HCC-2998 colon.

About 83,000 compounds went through this panel and 20% of them were active in at least one assay; those are over-represented in the sample as a whole.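 Single-dose data. Exposure time 48 hours. Values below 10 considered active.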 Unmarked numbers belong to inactive results. Calls of active or inactive are those of the source.

In the case of `CCCC(NC(=O)OCc1ccccc1)C(=O)O` (stereo not drawn), the growth in assay [1] was 99.6%; in assay [2], 97.9%; in assay [3], 96%; in assay [4], 98.1%; in assay [5] it was 109%.
In the case of `N/C(=N\c1nc2ccccc2[nH]1)NC(=O)Cc1cccc2ccccc12`, the growth in assay [6] was 85.3%; in assay [7], 94.3%; in assay [2], 85.6%; in assay [3] it was 59.4%; in assay [4], 67.4%; in assay [8] it was 103%. In addition, the growth in assay [5] was 82%.
As to `CCCCC(CC)COC(=O)C[N+](C)(C)CCOC(c1ccccc1)c1ccccc1` (stereo not drawn), the growth in assay [6] is 17.6%; in assay [7], 0.527% (active); in assay [2], 52.2%; in assay [3] it was 33.6%; in assay [4] it was 31.7%; in assay [8], 3.56% (active).
Regarding `CCN(CC)CCSC(=O)C(O)(c1ccccc1)C1CCCC1` (stereo not drawn), the growth in assay [6] was 109%; in assay [7], 115%; in assay [2] it was 102%; in assay [3] it was 114%; in assay [4], 109%; in assay [8], 90.3%. Further, the growth in assay [5] was 79.4%.
For the molecule `ClC1=C(Cl)C(Cl)=C(Cl)C1=Cc1ccccc1`, the growth was -82.1% (active) in assay [6]; -54% (active) in assay [7]; -56.2% (active) in assay [2]; -29.3% (active) in assay [3]; -99% (active) in assay [4]; -82.8% (active) in assay [8]. Besides, the growth in assay [5] was -84.7% (active).
In the case of `Cc1cc[n+](CCCCCCCCCC[n+]2ccc(C)cc2)cc1`, the growth is 101% in assay [6]; 102% in assay [7]; 103% in assay [2]; 93.6% in assay [3]; 96.4% in assay [4]; 92.8% in assay [8].
Consider `CC1Cc2c(ncnc2-n2cnc3ccccc32)N(C)c2ccccc21` (stereo not drawn), for which the growth is 33.3% in assay [1]; 18.2% in assay [3]; 21.3% in assay [4]; 64.8% in assay [8]; 27.8% in assay [5].
Turning to `C=CCCC1(C)NC(=O)NC1=O` (stereo not drawn), the growth in assay [6] was 100%; in assay [7] it was 99.4%; in assay [2], 102%; in assay [3], 92.4%; in assay [4] it was 96.6%.
As for `Cc1ccc(S(=O)(=O)N/N=C2\CC3CCC2(C)C3(C)C)cc1` (stereo not drawn), the growth in assay [1] was 105%; in assay [2], 99.3%; in assay [3] it was 90.3%; in assay [4], 104%; in assay [8], 748%; in assay [5], 95.4%.
For the molecule `Cc1nc(Cl)cc(N(c2cc(Cl)nc(C)n2)c2ncc(C(=O)Nc3c(C)cccc3Cl)s2)n1`, the growth in assay [6] is 93.3%; in assay [7], 71.8%; in assay [2] it was 96.6%; in assay [3] it was 53.3%; in assay [4] it was 19.1%; in assay [8] it was 80.7%. For the same molecule, in assay [5], the growth was 79.7%.
Turning to `CCNC(=O)N1CCc2c(Cl)c3c(c(OC)c2[C@@H]1[C@H]1OCc2c1ccc(OC)c2OC)OCCO3`, the growth in assay [6] is 55.9%; in assay [7] it was -43.4% (active); in assay [2] it was 17.5%; in assay [3] it was 16.1%; in assay [4], 18.2%; in assay [8], 61.1%. In addition, the growth in assay [5] is 18.7%.
For the molecule `COC(=O)c1c(C)[nH]c(/C=C2\N=C(c3ccc[nH]3)C=C2OC)c1C`, the growth in assay [6] is 0.541% (active); in assay [7], -44.9% (active); in assay [2], 1.56% (active); in assay [3], 1.82% (active); in assay [4] it was -75% (active); in assay [8], -40.9% (active). Also, the growth in assay [5] is -2.32% (active).
For `CCN(CC)c1cc(N)c(Cc2c(N)cc(N(CC)CC)cc2Cl)c(Cl)c1`, the growth in assay [6] is 24.9%; in assay [7], 38.7%; in assay [2] it was 80%; in assay [3] it was 24.7%; in assay [4] it was 38.3%; in assay [8], 47%.
`N#CCCc1c[nH]c2ccccc12`: the growth in assay [6] is 97.6%; in assay [7], 101%; in assay [2] it was 92%; in assay [3], 94.8%; in assay [4], 92.8%.
Turning to `CCCCCC1CCCCN1C(=O)OCCCC` (stereo not drawn), the growth in assay [1] was 99.1%; in assay [2], 111%; in assay [3], 96.7%; in assay [4] it was 109%; in assay [5], 104%.
As for `CCNc1cc2c(cc1Br)-c1ccccc1C2=O`, the growth in assay [1] is 34.4%; in assay [2], 98.9%; in assay [3], 26.8%; in assay [4] it was 97.8%; in assay [8], 102%; in assay [5], 83.4%.
`O=C1/C(=C/c2ccc(OCc3ccccc3)cc2)Oc2cc(OCCN3CCCCC3)ccc21`: the growth in assay [6] is 85.3%; in assay [7], 54.7%; in assay [2], 71.1%; in assay [3], 65.2%; in assay [4], 52.3%; in assay [8], 90.5%. Besides, in assay [5], the growth is 82.3%.
Turning to `COc1ccc(C(=O)CCC(=O)O)cc1`, the growth in assay [1] was 33.9%; in assay [2], 84.5%; in assay [3] it was 21.2%; in assay [4], 7.77% (active); in assay [8] it was 102%; in assay [5] it was 103%.
Turning to `c1ccc(-c2nc(N3CCCNCC3)c3nc(-c4ccccc4)oc3n2)cc1`, the growth in assay [6] is 95.3%; in assay [7], -85.7% (active); in assay [2], -77.1% (active); in assay [3], -66.7% (active); in assay [4] it was -74.8% (active); in assay [8] it was -88.7% (active). The growth in assay [5] is -74.7% (active).
Turning to `O=C(NCCO)c1cccnc1`, the growth in assay [6] was 108%; in assay [7], 106%; in assay [2], 96.1%; in assay [3] it was 98.5%; in assay [4], 99%; in assay [8], 103%.

Values taken from PubChem BioAssay (NCI).
